From PubChem BioAssay (NCATS) come the findings set out here.

Structures are written as SMILES. Inconclusive results are not listed. The list shows a part of the results. Activity calls are given as the source filed them. Unless noted, calls come from the whole dose curve; as a rule, active = well fitted curve in the direction sought with a large enough effect; inconclusive = small, poorly fitted or top-dose-only effect, or another doubt; inactive = no such curve, though single readings can be large; an effect the other way counts as inactive or inconclusive.

The nature of test [1]: qHTS for Inhibitors of Plasmodium falciparum (GB4) proliferation (AID 504315). Note: nearly all actives have a fitted effect of over 50% in size. Put shortly: (§1)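 Erythrocytes infected with P. falciparum line (0.3% parasitemia, 2.5% hematocrit final) incubated with compounds 72 h at 37 °C, 5% CO2; SYBR Green lysis buffer added, fluorescence read next day. Normalized to 0.29 uM artemisinin and DMSO.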
A general note: qHTS replaces the single test concentration by a dilution series.

Test [2] can be described thus: qHTS for Inhibitors of Plasmodium falciparum (7G8) proliferation (AID 504316). Note: series mostly up to about 6.7 µM; nearly all actives have a fitted effect of over 65% in size. Put shortly: as §1
A short description of test [3]: qHTS for Inhibitors of Plasmodium falciparum (HB3) proliferation (AID 504318). Note: nearly all actives have a fitted effect of over 60% in size. An outline of the steps:
as §1

A short description of test [4]: qHTS for Inhibitors of Plasmodium falciparum (CP250) proliferation (AID 504320). An outline of the steps: as §1
Test [5] has as its target Mitogen-activated protein kinase 10 (Mus musculus) (UniProt Q61831). As to the kind of experiment: JNK3 AlphaScreen Assay (AID 530; active = well fitted curve in either direction with a large enough effect, not every such curve was filed as active;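 note: kinase came from lysate of stimulated human HepG2 cells; signal reports phosphorylation of biotinylated GST-cJun 1-79 at Ser73 with 10 µM ATP; series mostly up to about 57 µM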). Put shortly: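 qHTS format: compounds tested as titrations against IL-1beta/TNF-alpha-activated HepG2 lysate JNK3 with biotin-GST-cJun substrate and 10 uM ATP at room temperature. Loss of anti-phospho-cJun AlphaScreen signal indicates inhibition.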
For orientation: Bead proximity is the source of the signal in Alpha formats.

The target in test [6] is 3',5'-cyclic-AMP phosphodiesterase 4B (Homo sapiens) (UniProt Q07343). Nature of the test: qHTS Assay for Inhibitors of PDE-IV (AID 607; active = well fitted activation curve with a large enough effect in the main read-out, with a control signal flat, not every such curve was filed as active). Put shortly:
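Live HEK293 cells with a modified cyclic nucleotide-gated (CNG) channel report intracellular cAMP via membrane-potential dye fluorescence (ex 535/em 590 nm). Endogenous PDE-IV was targeted. Compounds were tested at up to 22.9 uM final; RO 20-1724 100 uM served as control.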

Test [7] has as its target Cytochrome P450 2C9 (Homo sapiens) (UniProt P11712). As to the kind of experiment: qHTS Assay for Inhibitors and Substrates of Cytochrome P450 2C9 (AID 883). Note: nearly all actives have a fitted effect of over 60% in size. An outline of the steps: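 10nM CYP2C9 + 100uM Luciferin-H (=KM), 25mM KPO4; cpd 10 min 37C; NADPH regen, 60 min 37C; stop/detect with P450 Glo-Buffer 20 min; luminescence. Norm. to 57uM sulphaphenazole as full inhibition.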

Test [8] addresses Cytochrome P450 2D6 (Homo sapiens) (UniProt P10635). As to the kind of experiment: qHTS Assay for Inhibitors and Substrates of Cytochrome P450 2D6 (AID 891).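 Note: luciferin methyl ether substrate demethylated by CYP2D6 with NADPH regeneration; nearly all actives have a fitted effect of over 60% in size.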 An outline of the steps:
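Human CYP2D6 (5 nM) with 30 uM Luciferin-ME EGE (at Km) in 100 mM KPO4, compound preincubated 10 min, then NADPH regeneration system for 60 min at room temperature. Luciferin read by luminescence; normalized to 1.43 uM quinidine.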

Test [9] deals with Cytochrome P450 2C19 (Homo sapiens) (UniProt P33261). As to the kind of experiment: qHTS Assay for Inhibitors and Substrates of Cytochrome P450 2C19 (AID 899). Note: nearly all actives have a fitted effect of over 60% in size. An outline of the steps:
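Luminescent read-out of luciferin formed from Luciferin-H EGE (10uM, equal to KM). Enzyme 5nM in 50mM KPO4; compound added, 10 min at 37C, then NADPH regenerating system for 60 min at 37C. Full inhibition defined by 57uM ketoconazole.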

Test [10] concerns the target Phosphoglycerate kinase, glycosomal (Trypanosoma brucei brucei) (UniProt P07378). As to the kind of experiment: qHTS for inhibitors of Phosphogylcerate Kinase: Hit Validation Screen (AID 686980). Note: potency is the fitted concentration of half-maximal effect; nearly all actives have a fitted effect of over 65% in size. To be noted: TbPGK coupled GAPDH assay, Kinase-Glo luminescence. An outline of the steps: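 Luminescent ATP detection (Kinase-Glo Plus) follows a 60-minute room-temperature incubation, with wells lacking PGK as controls. Buffer: 100 mM TEA (pH 7.6), 5 mM MgCl2, 0.01% Tween-20. Coupling enzyme GAPDH (100 nM final) supplies unstable 1,3-BPG in-well.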

Test [11] concerns the target DNA polymerase iota (Homo sapiens) (UniProt Q9UNA4). As to the kind of experiment: qHTS for Inhibitors of Polymerase Iota: Confirmatory Assay for Cherry-picked Compounds (AID 720496). Note: potency is the fitted concentration of half-maximal effect. To be noted: Pol iota primer extension, TAMRA/BHQ fluorescence. An outline of the steps:
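Read-out is TAMRA fluorescence (525 nm excitation, 598 nm emission) at 0 and 10 min. It reflects strand displacement from a BHQ-2-quenched template by 10 nM Pol iota, with 50 nM final substrate after 15 min compound preincubation.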

Test [12] has as its target Bifunctional 3'-5' exonuclease/ATP-dependent helicase WRN (Homo sapiens) (UniProt Q14191). Nature of the test: qHTS for Inhibitors of WRN Helicase: Confirmatory Assay for Cherry-picked Compounds. (AID 720497). Note: potency is the fitted concentration of half-maximal effect; nearly all actives have a fitted effect of over 65% in size. The note with it: WRN helicase DNA unwinding, fluorescence kinetic. An outline of the steps:
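Helicase activity is tracked as a kinetic fluorescence signal (excitation 525 nm, emission 598 nm) after 100 nM forked duplex DNA and 2 mM ATP are added to 20 nM WRN that has been preincubated 15 min with compound at room temperature.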

The nature of test [13]: qHTS for Inhibitors of WRN Helicase: Thiazole Orange DNA Binding Counterscreen (AID 720499). An outline of the steps:
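After pintool transfer of compounds into a thiazole orange/DNA mixture (100 nM and 50 nM respectively) and 15 min at room temperature, plates were imaged for fluorescence at 530 nm emission, 480 nm excitation.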

Test [14] concerns the target DNA polymerase kappa (Homo sapiens) (UniProt Q9UBT6). Nature of the test: qHTS for Inhibitors of Polymerase Kappa: Confirmatory Assay for Cherry-picked Compounds (AID 720501). Note: potency is the fitted concentration of half-maximal effect. The note with it: purified Pol-kappa, fluorescent strand-displacement substrate. An outline of the steps:
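10 nM human Pol-kappa was preincubated with compound 15 min at room temperature, then 50 nM (final) primer/template substrate with TAMRA-labeled reporter strand and BHQ-2-labeled template added. Fluorescence (Ex 525, Em 598 nm) read at 0 and 10 min.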

The target in test [15] is RecQ-like DNA helicase BLM (Homo sapiens) (UniProt P54132). Nature of the test: qHTS for Inhibitors of WRN Helicase: BLM Helicase Counterscreen for WRN Inhibitors (AID 720503). The note with it: Recombinant BLM helicase DNA unwinding, red fluorescence. Put shortly: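 Steps: compounds added to 1 nM BLM in pH 8.0 Tris buffer with 2 mM MgCl2; 15 min room-temperature incubation; substrates added (100 nM DNA, 2 mM ATP final); discontinuous kinetic fluorescence measurement, reads spaced 15 min.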

In test [16] the target is Cytochrome P450 3A4 (Homo sapiens) (UniProt P08684). Nature of the test: qHTS Assay for Inhibitors and Substrates of Cytochrome P450 3A4 (AID 884). Note: series mostly up to about 57 µM; nearly all actives have a fitted effect of over 50% in size. Put shortly:
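20 nM human CYP3A4 with 25 uM Luciferin-PPXE (at KM) in 200 mM KPO4, preincubated 10 min with compound; NADPH regeneration started a 60 min RT reaction. Luciferin detected by luminescence, normalized to 57 uM ketoconazole as full inhibition.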

Test [17] can be described thus: Confirmation and Secondary Assay for Modulators of Hemoglobin Beta Chain Splicing at IVS2 705 locus (AID 930).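 Note: HeLa cells stably expressing the EGFP-705 splicing reporter; GFP fluorescence per well restored by corrected splicing of the IVS2-705 intron in EGFP; series mostly up to about 46 µM.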 An outline of the steps:
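HeLa EGFP-705 reporter; 500 cells/well, o/n 37C 5% CO2; cpd 2 d; 488 ex/500-520 em laser scan; total peak GFP intensity/well. Ref: 500 nM […] antisense PNA.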

Test [18] deals with Ubiquitin carboxyl-terminal hydrolase 1 (Homo sapiens) (UniProt O94782). Nature of the test: Inhibitors of USP1/UAF1: Pilot qHTS (AID 504865).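 Note: rhodamine fluorescence freed from ubiquitin-rhodamine substrate followed over time; top concentration of the series differs between compounds; nearly all actives have a fitted effect of over 35% in size.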 Put shortly: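 Kinetic fluorescence assay: 1nM USP1/UAF1, 15 min compound preincubation, then 150nM Ub-Rho; 480/540 nm.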
For test [19], the target named is Tumor susceptibility gene 101 protein (Homo sapiens) (UniProt Q99816). Nature of the test: qHTS Assay for Iinhibitors of HIV-1 Budding by Blocking the Interaction of PTAP/TSG101: Hit Validation (AID 651600). Note: nearly all actives have a fitted effect of over 70% in size. An outline of the steps:
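Displacement of a FITC-labeled PTAP-motif peptide (50 nM) from the Tsg101 binding domain (10 uM) was monitored by fluorescence polarization after a 20 min room-temperature incubation.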

Sequence of 3',5'-cyclic-AMP phosphodiesterase 4B (Homo sapiens) (Q07343 whole entry, looked up): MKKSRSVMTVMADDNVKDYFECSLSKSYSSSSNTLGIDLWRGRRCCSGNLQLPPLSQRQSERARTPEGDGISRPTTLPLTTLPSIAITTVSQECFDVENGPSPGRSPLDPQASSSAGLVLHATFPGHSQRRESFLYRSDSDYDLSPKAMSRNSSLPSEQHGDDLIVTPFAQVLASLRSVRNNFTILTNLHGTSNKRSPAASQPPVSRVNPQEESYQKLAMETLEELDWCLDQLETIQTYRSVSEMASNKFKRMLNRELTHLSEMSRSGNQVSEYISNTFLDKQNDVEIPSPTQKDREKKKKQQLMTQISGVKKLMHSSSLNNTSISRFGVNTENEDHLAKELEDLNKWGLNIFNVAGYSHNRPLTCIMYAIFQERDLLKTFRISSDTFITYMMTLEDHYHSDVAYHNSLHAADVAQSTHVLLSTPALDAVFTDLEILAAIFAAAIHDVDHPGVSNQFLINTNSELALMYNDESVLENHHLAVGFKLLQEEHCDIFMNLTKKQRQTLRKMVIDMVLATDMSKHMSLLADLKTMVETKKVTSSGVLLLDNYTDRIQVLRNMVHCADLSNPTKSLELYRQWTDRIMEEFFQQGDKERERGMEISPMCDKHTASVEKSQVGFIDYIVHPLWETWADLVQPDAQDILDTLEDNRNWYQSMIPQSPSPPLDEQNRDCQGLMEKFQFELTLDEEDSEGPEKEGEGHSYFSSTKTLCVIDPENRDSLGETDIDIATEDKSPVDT
Sequence of Cytochrome P450 2D6 (Homo sapiens) (P10635 whole entry, looked up): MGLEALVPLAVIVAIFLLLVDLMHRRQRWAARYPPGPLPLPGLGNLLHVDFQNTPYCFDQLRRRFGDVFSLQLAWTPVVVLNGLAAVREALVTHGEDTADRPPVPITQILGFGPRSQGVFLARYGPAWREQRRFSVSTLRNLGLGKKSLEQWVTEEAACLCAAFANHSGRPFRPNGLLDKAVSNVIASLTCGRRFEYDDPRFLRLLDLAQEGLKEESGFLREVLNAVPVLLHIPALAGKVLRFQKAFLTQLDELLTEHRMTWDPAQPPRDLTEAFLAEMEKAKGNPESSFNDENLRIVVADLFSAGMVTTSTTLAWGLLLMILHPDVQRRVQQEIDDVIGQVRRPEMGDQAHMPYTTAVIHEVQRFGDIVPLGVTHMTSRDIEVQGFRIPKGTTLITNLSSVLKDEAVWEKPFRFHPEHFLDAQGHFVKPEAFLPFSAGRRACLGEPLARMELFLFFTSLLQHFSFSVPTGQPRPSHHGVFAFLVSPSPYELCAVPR
Sequence of Tumor susceptibility gene 101 protein (Homo sapiens) (Q99816 whole entry, looked up, the tested form may be a part): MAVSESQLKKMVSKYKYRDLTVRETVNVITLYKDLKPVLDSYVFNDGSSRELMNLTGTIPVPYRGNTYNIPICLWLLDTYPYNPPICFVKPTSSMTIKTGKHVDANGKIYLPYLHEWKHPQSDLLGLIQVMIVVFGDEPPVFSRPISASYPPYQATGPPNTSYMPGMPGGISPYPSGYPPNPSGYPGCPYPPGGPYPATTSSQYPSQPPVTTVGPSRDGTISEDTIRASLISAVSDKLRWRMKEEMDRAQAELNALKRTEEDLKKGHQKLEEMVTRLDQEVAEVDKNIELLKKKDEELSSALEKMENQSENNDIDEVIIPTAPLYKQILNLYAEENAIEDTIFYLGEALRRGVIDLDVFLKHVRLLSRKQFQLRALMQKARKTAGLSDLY
Sequence of DNA polymerase iota (Homo sapiens) (Q9UNA4 whole entry, looked up): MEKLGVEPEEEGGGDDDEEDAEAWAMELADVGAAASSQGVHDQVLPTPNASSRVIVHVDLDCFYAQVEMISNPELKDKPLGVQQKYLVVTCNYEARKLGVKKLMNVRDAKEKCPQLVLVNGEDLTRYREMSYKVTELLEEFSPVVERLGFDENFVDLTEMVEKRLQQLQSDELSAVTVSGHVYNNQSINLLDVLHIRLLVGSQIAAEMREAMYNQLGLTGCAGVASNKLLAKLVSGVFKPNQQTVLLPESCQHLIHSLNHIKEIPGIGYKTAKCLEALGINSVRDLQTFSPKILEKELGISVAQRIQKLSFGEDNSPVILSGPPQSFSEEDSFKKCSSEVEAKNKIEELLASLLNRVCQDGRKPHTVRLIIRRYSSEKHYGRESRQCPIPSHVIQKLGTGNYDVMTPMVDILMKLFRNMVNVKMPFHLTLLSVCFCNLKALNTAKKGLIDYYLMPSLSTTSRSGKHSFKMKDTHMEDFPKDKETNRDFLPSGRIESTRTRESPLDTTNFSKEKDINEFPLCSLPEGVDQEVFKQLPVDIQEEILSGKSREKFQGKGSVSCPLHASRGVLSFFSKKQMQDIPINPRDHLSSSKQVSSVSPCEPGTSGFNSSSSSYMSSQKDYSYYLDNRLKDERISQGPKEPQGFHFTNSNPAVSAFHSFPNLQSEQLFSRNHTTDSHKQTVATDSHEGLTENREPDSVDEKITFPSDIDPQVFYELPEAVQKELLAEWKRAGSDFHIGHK
Sequence of Cytochrome P450 2C9 (Homo sapiens) (P11712 whole entry, looked up): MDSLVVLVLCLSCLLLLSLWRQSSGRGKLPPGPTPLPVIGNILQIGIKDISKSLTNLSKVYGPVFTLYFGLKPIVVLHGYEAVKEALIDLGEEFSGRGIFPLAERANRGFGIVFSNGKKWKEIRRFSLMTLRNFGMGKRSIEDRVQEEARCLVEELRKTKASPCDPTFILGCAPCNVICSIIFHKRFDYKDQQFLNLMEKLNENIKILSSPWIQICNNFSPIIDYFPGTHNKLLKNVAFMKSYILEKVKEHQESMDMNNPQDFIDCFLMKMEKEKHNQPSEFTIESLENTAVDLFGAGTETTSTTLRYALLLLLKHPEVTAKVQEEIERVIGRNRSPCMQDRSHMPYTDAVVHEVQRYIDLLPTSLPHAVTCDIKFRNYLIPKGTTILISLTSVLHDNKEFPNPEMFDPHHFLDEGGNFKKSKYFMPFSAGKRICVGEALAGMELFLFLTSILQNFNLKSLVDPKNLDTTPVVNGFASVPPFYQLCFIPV
Sequence of Cytochrome P450 3A4 (Homo sapiens) (P08684 whole entry, looked up): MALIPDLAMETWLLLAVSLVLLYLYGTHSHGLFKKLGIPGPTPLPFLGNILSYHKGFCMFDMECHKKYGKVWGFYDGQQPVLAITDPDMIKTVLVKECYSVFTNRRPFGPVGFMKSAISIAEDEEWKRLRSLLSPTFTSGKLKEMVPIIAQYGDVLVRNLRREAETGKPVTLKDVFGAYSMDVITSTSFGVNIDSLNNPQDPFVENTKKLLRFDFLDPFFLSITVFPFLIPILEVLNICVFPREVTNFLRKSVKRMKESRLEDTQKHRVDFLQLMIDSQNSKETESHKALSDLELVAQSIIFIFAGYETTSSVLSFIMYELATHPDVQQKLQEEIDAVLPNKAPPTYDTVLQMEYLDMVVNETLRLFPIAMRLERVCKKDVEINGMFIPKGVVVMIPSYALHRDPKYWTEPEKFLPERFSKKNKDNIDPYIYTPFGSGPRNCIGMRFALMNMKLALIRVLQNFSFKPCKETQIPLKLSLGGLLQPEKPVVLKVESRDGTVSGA
Sequence of DNA polymerase kappa (Homo sapiens) (Q9UBT6 whole entry, looked up): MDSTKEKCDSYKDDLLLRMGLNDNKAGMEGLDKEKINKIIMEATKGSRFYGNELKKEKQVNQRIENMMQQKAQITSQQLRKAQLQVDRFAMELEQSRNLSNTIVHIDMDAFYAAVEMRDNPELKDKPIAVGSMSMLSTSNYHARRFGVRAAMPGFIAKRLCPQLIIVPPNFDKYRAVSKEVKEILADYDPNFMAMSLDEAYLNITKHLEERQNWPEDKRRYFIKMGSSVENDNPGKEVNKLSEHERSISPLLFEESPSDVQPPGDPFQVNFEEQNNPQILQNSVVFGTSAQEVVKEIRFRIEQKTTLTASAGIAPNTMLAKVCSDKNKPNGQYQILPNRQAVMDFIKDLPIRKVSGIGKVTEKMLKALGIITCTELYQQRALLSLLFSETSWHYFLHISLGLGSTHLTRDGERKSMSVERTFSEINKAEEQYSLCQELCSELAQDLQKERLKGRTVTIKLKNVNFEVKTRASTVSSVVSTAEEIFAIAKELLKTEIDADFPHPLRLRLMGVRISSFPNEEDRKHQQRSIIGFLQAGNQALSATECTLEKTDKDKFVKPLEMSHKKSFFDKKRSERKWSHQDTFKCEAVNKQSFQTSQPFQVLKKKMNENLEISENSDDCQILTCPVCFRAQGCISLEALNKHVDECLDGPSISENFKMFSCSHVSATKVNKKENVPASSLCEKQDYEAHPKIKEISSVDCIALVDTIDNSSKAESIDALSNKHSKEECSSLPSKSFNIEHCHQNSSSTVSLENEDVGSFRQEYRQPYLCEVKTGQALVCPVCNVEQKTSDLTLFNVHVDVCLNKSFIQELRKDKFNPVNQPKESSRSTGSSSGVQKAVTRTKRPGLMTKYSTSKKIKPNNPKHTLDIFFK
Sequence of Phosphoglycerate kinase, glycosomal (Trypanosoma brucei brucei) (P07378 whole entry, looked up): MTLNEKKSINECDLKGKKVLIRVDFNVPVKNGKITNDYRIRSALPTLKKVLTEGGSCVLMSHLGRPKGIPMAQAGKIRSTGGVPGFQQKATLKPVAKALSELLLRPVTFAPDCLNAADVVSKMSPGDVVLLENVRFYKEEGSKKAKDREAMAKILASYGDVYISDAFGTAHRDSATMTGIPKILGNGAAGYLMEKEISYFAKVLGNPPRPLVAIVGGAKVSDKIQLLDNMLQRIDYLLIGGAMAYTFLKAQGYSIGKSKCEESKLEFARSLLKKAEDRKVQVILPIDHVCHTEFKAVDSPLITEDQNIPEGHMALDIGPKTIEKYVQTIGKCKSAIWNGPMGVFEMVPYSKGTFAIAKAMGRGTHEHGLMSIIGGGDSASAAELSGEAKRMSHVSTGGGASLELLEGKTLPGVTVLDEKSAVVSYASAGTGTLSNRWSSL

Turning to `COc1ccc(-c2nc3c(c4c2C[C@H](c2ccccc2)OC4)CN(S(=O)(=O)c2ccc4c(c2)OCCN4C)CC3)c(C)c1`, the Potency result in test [1], in test [2], in test [3] and in test [4] was “inactive” each time.

As to `NCCC[C@@H](CC(=O)N[C@@H]1CCNC[C@H]1C(=O)N[C@H](CC(=O)N[C@@H](CCC(=O)O)CC(=O)O)Cc1ccccc1)NC(=O)C[C@H](Cc1c[nH]c2ccccc12)NC(=O)[C@@H]1CCCC[C@H]1N`, the Potency entry in test [5], in [6], in test [7], in [8] and in test [9] was “inactive” in each case.

On to `COC(=O)CCCC1=CC2=CC(=O)C(C)(OC(=O)c3cccs3)C(=O)C2=CN1c1ccc(CO)cc1` (stereo unspecified), for which the Potency result in [1], in test [2] and in test [4] was “inactive” in each case.

With `COc1ccc(-c2nc3c(c(SCC(=O)Nc4ccc(C(=O)O)cc4)n2)Cc2ccccc2O3)cc1`, the Potency in test [10] was 3.26 µM (active); in test [11], 4.23 µM (active); in [12], 7.64 µM (active); in test [14], 2.67 µM (active); in test [15], 3.04 µM (active). In addition, in test [13], the compound was classed as inactive.

Regarding `COc1ccc(C2=CC3=C(Br)C(=O)C(C)(OC(=O)c4cnc5ccccc5n4)C(=O)C3=CO2)cc1` (stereo unspecified), the Potency result in test [1], in test [3] and in test [4] was “inactive” each time.

Turning to `O=C(NCc1ccccc1)[C@H]1C[C@@H]1[C@H](NP(=O)(c1ccccc1)c1ccccc1)c1ccccc1`, the Potency result in test [5] and in test [6] was “inactive” each time.

With `CCCCC1=CC2=CC(=O)C(C)(OC(=O)CC)C(=O)C2=CN1Cc1ccco1` (stereo unspecified), the Potency entry in test [1], in test [2] and in test [4] was “inactive” each time.

Turning to `CC#CCN1c2ccccc2[C@]23C[C@@H](C(=O)OC)N(C(=O)COCc4ccccc4)C2=NC(C(=O)OC)=C(C(=O)OC)[C@H]13`, the Potency entry in [1], in test [2], in [3] and in test [4] was “inactive” in each case.

`COC(=O)[C@@]1(Cc2ccc(OC)cc2)[C@H]2c3cc(C(=O)N4CCCC4)n(CCSCCO)c3C[C@H]2CN1C(=O)c1ccccc1`: the Potency entry in test [5] and in test [6] was “inactive” each time.

Regarding `CCCCc1nc2c(c3c1C[C@H](C)OC3)CN(C(=O)N[C@@H](C)c1ccccc1)CC2`, the Potency result in [1], in test [2], in [3] and in test [4] was “inactive” each time.

For the compound `COC(=O)C1=C(C(=O)OC)[C@@H]2N(C)c3ccccc3[C@@]23C[C@@H](C(=O)OC)N(C(C)=O)C3=N1`, the Potency result in test [1], in test [2], in [3] and in test [4] was “inactive” in each case.

As for `O=C(NCCF)[C@H]1C[C@@H]1[C@H](NP(=O)(c1ccccc1)c1ccccc1)c1ccccc1`, in [5], the Potency entry was “inactive”.

Regarding `COC(=O)C1=C(C(=O)OC)[C@@H]2N(C)c3ccc(OC)cc3[C@@]23C[C@@H](C(=O)OC)N(C(=O)COCc2ccccc2)C3=N1`, the Potency result in [1], in test [2], in test [3] and in test [4] was “inactive” throughout.

In the case of `COC(=O)N[C@H](C(C(=O)OC)=C(C)NCc1ccccc1)c1cccc(F)c1`, the Potency result in [1], in test [2] and in test [4] was “inactive” throughout.

For the compound `COC(=O)[C@H]1C[C@@H]1[C@H](NS(=O)(=O)c1ccc(-c2ccccc2)cc1)c1ccccc1`, in test [5], the Potency entry was “inactive”.

With `COCCN1C(=O)N[C@@H](c2cccc(C(F)(F)F)c2)[C@@H](C(=O)OC)[C@H]1C`, the Potency entry in [1], in test [2], in test [3] and in test [4] was “inactive” in each case.

For `COC(=O)CCC(=O)OC1(C)C(=O)C2=CN(CCc3ccccn3)C(c3ccc(OC)cc3)=CC2=C(Br)C1=O` (stereo unspecified), the Potency entry in test [1], in test [2], in test [3] and in [4] was “inactive” each time.

Regarding `CO[C@@H]1/C=C\O[C@]2(C)Oc3c(C)c(O)c4c(O)c(c(/C=N\N5CCN(C)CC5)c(O)c4c3C2=O)NC(=O)/C(C)=C\C=C/[C@H](C)[C@H](O)[C@H](C)[C@H](O)[C@H](C)[C@H](OC(C)=O)[C@@H]1C`, the Potency entry in test [6] is “inactive”.

As for `CCOC(=O)CN1C(=O)N[C@@H](c2cccs2)C(C(=O)OC)=C1C`, the Potency result in [1], in test [2] and in test [4] was “inactive” in each case.

For `CO/N=C(/C(=O)NC1C(=O)N2C(C(=O)O)=C(COC(N)=O)CSC12)c1ccco1` (stereo unspecified), the Potency result in test [16], in [17] and in test [18] was “inactive” each time.

For the compound `COC/C=C/C1=CC2=CC(=O)C(C)(OC(=O)c3cnc4ccccc4n3)C(=O)C2=CN1c1ccccc1` (stereo unspecified), the Potency entry in test [1], in [2], in [3] and in [4] was “inactive” in each case.

Regarding `C=CCN1C=C2C(=O)C(C)(OC(=O)C3CCCC3)C(=O)C(c3ccccc3)=C2C=C1CCCC(=O)OC` (stereo unspecified), the Potency result in [1], in test [2], in test [3] and in test [4] was “inactive” in each case.

As for `Cc1ccccc1Nc1oc(-c2ccccc2)nc1-c1ccc(C(F)(F)F)cc1`, the Potency entry in test [1], in test [2] and in test [4] was “inactive” each time.

Consider `CC(=O)Nc1ccc2nc3c(=O)[nH]c(=O)[nH]c3nc2c1`, for which the Potency entry in [19] was “inactive”.
